# GAA inh: qHTS Assay for Inhibitors of Human alpha-Glucosidase as a Potential Chaperone Treatment of Pompe Disease; Lysosomal alpha-glucosidase (Homo sapiens), P10253; purified human GAA, 4-MU-alpha-glucoside fluorescence; Potency, µM (top dose mostly 76.9 µM), for inactives: at the highest dose activity change, negative = inhibition, most hits filed as inhibitors; actives 0.005% (n = 200,000); AID 1466, 2008;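 note: potency is the fitted concentration of half-maximal effect; plate controls were uninhibited enzyme wells for no effect and no-enzyme background for full effect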
#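 Human enzyme at 4 nM with 400 uM 4-methylumbelliferyl-alpha-D-pyranoside, citrate/phosphate buffer pH 5.0, 0.005% Tween-20, 20 min at room temperature. Compounds up to 77 uM. 4-MU fluorescence (Ex 365/Em 440) read after NaOH/glycine stop; AC50 from Hill fit.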
# N370S GC: qHTS Assay for Inhibitors and Activators of N370S glucocerebrosidase as a Potential Chaperone Treatment of Gaucher Disease | actives 0.092% (n = 330,000) | Lysosomal acid glucosylceramidase (Homo sapiens), P04062 | AID 2101, 2009 | Potency, µM (series often up to 59.4 µM), for the others: top-dose activity change, negative = inhibition, most hits filed as inhibitors | N370S GC spleen homogenate, 4MU-glucoside fluorescence;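 note: potency is the fitted concentration of half-maximal effect; 0% = full enzyme activity and -100% = no enzyme basal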
# aGal spleen mod: qHTS Assay for Inhibitors and Activators of Human alpha-Galactosidase From Spleen Homogenate; AID 2107, 2009; human spleen homogenate, 4MU-alpha-Gal fluorescence, 40 min; Potency, µM (highest dose often 80 µM), without a hit: at the top dose activity change, negative = inhibition, most hits filed as inhibitors; actives 0.008% (n = 240,000); Alpha-galactosidase A (Homo sapiens), P06280;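 note: potency is the fitted concentration of half-maximal effect; 0% = enzyme with vehicle and -100% = no enzyme basal signal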
# Target sequence (P06280 32-429 limits assumed): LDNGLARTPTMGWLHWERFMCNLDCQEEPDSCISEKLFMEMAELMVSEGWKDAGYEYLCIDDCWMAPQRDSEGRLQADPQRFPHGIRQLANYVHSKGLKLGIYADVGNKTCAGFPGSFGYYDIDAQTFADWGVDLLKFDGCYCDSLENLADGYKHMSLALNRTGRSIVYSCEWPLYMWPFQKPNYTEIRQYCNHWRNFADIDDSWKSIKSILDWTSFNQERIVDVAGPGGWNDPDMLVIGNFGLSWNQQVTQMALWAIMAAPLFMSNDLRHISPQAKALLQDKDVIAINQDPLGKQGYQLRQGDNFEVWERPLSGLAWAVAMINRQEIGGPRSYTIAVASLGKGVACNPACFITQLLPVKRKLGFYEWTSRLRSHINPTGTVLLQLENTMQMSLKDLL
#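 Spleen homogenate 1 ug + cpd (titration) + 4-MU-alpha-D-galactopyranoside 1 mM; 37C 40 min; 50 mM citrate/phosphate pH 5.0, 0.01% Tween-20; stop pH 10; fluorescence 365/440; AC50 via Hill.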
# GAA glycogen mod: qHTS Assay for Inhibitors and Activators of Human alpha-Glucosidase Cleavage of Glycogen | Lysosomal alpha-glucosidase (Homo sapiens), P10253 | recombinant GAA, glycogen substrate, Amplex Red glucose oxidase fluorescence | Potency, µM (doses to about 76.4 µM), for the others: at the highest dose activity change, negative = inhibition, most hits filed as inhibitors | actives 0.38% (n = 300,000) | AID 2100, 2009;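 note: potency is the fitted concentration of half-maximal effect; 0% = full enzyme reaction and -100% = no-enzyme basal signal; the screen sought inhibitors and activators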
#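 Natural-substrate format: glycogen cleavage by 4 nM human enzyme, glucose read by Amplex Red coupling (Ex 573, Em 610 nm). Normalized to enzyme and no-enzyme controls.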
# GLA inh pH 4.5: qHTS Assay for Inhibitors of Human alpha-Galactosidase at pH 4.5 | purified enzyme, 4-MU-alpha-Gal fluorescence, pH 4.5 | activity change, negative = inhibition, % at 105 µM | 230,000 tested, under 10 active | AID 1467, 2008;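 note: 0% = full activity with enzyme and -100% = basal without enzyme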
# aGlu spleen mod: qHTS Assay for Inhibitors and Activators of Human alpha-Glucosidase From Spleen Homogenate | human spleen homogenate, 4-MU-alpha-glucoside fluorescence | Potency, µM (titrated, usually from 79.9 µM), without a hit: at the highest dose activity change, negative = inhibition, most hits filed as inhibitors | actives 0.006% (n = 240,000) | AID 2112, 2009;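 note: potency is the fitted concentration of half-maximal effect; 0% = enzyme with vehicle and -100% = no enzyme basal signal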
#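 AC50 values come from Hill-equation fits of concentration-response data, normalized to no-enzyme and full-activity controls. Enzyme source: 1 ug human spleen homogenate; 1 mM fluorogenic 4-MU glucoside, pH 5.0 citrate buffer, 37 C, 40 min.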
# * = called active by the depositor; ? = inconclusive; . = no result shown; [ ] = another dose, or the depositor's remark. Sampled rows, rich in hits. Any-hit rate of the full collection: about 0.41%. Calls come from the whole dose curve; as a rule, active = well fitted curve in the direction sought with a large enough effect; inconclusive = small, poorly fitted or top-dose-only effect, or another doubt; inactive = no such curve, though single readings can be large; an effect the other way counts as inactive or inconclusive.
SMILES,GAA inh,N370S GC,aGal spleen mod,GAA glycogen mod,GLA inh pH 4.5,aGlu spleen mod
CN1CCN(c2ncc3nc(-c4cccc(C#N)c4)c(=O)n(CCc4ccccc4)c3n2)CC1,.,-10%,17%,.,.,8%
O=c1c(O[C@@H]2O[C@H](CO)[C@H](O)[C@H](O)[C@H]2O)c(-c2ccc(O)c(O)c2)oc2cc(O)cc(O)c12,-6%[15.4 µM],?,?,6.3µM*,-9,?
CN(CCCC(=O)O)S(=O)(=O)c1ccc2c(c1)C(=O)c1cc(S(=O)(=O)N(C)CCCC(=O)O)ccc1-2,.,-5%,.,25µM*,.,.
Nc1nonc1N/N=C\c1ccccc1,.,-10%,-3%,-24%,3,0%
COc1cccc(/C=C2/C(=O)NN(c3ccc(C)c(C)c3)C2=O)c1,.,2%,.,32µM*,.,.
O=c1c(O)c(-c2ccc(O)cc2O)oc2cc(O)cc(O)c12,0%[15.4 µM],-10%,-1%,3.2µM*,0,-11%
Cc1coc2cc3oc(=O)c(CCC(=O)NCc4ccccc4Cl)c(C)c3cc12,.,.,.,17%[76.3 µM],.,.
O=C(c1ccc(F)cc1F)N1CCC(c2nc(-c3ccc(S(=O)(=O)N4CCCC4)cc3)no2)CC1,.,.,.,0%[76.3 µM],.,.
Cc1nc(N2CCOCC2)c2nc(-c3ccccc3)n(CCCN(C)C)c2n1,.,-14%,0%,.,4,10%
c1ccc(-c2ccc(N3CCCC4(CCNCC4)C3)cc2)cc1,.,16µM*,-3%,.,.,-3%
Cc1c(C)n(Cc2ccc(Cl)cc2)c2ccc(C(=O)NCCN3CCOCC3)cc12,.,10µM*,.,.,.,.
Cc1ccc(-n2c(=O)c3ccc(C(=O)NCc4ccco4)cc3n(Cc3ccccc3Cl)c2=O)cc1,.,.,.,-6%[76.3 µM],.,.
CCSc1oc(-c2cccs2)nc1S(=O)(=O)c1ccc(Br)cc1,.,.,.,-4%[76.3 µM],.,.
COc1cc(/C=N\Nc2nc3ccccc3[nH]2)cc(OC)c1OC,0%,-2%,5%,16µM*,1,5%
COc1cccc(-c2cn3c(n2)sc2cc(C(=O)NCCc4ccccc4)ccc23)c1,.,.,.,-14%[76.3 µM],.,.
COc1cccc(-n2c(-c3ccco3)nc3c(cnn3-c3ccccc3C)c2=O)c1,.,.,.,-12%[76.3 µM],.,.
COC(=O)CSc1cc([N+](=O)[O-])ccc1NC(=O)OC,?,-3%,35µM*,5%,5,-24%
CC(=O)Nc1ccccc1OCc1cc(=O)n2c(C)csc2n1,.,.,.,11%[76.3 µM],.,.
O=C(c1ccc2ncsc2c1)N1CCN(c2ccccc2Cl)CC1,5%,-11%,3%,-9%,?,4%
CCN=c1scc(C)n1/N=C/c1cc(Br)c(O)c(Br)c1,-5%,-10%,1%,14%,8,11%
CN(C(=O)N1CCN(S(=O)(=O)c2ccccc2)CC1)c1ccccc1,35µM*,.,2%,-15%,-30,-1%
CCn1ccnc1CN(C)Cc1cn(-c2cc(C)ccc2C)nc1-c1ccccc1,.,14µM*,-3%,6%,-8,-3%
COc1cc(C(C(=O)NC(C)(C)C)N(C(=O)CNC(=O)c2cccs2)c2ccc(C(C)C)cc2)cc(OC)c1OC (stereo not drawn),-3%,12%,-16%,2%,-2,-7%
COc1ccc(-n2cc(CNCCc3ncc(C)[nH]3)c(-c3ccccc3Cl)n2)cc1,-3%,-4%,0%,7.1µM*,4,-2%
Oc1ccc(/C=N/Nc2cccc3cccnc23)c(O)c1,-2%,1%,-6%,25µM*,-1,-10%
SMILES,GAA inh,N370S GC,aGal spleen mod,GAA glycogen mod,GLA inh pH 4.5,aGlu spleen mod
COc1ccc(N2C(=O)CC(Nc3ccc(N4CCOCC4)cc3)C2=O)c(OC)c1 (stereo not drawn),?,25%,4%,?,10,-4%
COc1ccc(NC(=O)CC(C)S(=O)(=O)c2cc3c(cc2C)NC(=O)CO3)cc1OC (stereo not drawn),.,.,.,12%[76.3 µM],.,.
O=c1c(O[C@@H]2O[C@H](CO)[C@@H](O)[C@H](O)[C@H]2O)c(-c2ccc(O)c(O)c2)oc2cc(O)cc(O)c12,-1%[15.4 µM],-15%,-7%,3.5µM*,-15,-10%
Cc1oc2c(C)c3oc(=O)c(CCC(=O)N4CCCCC4)c(C)c3cc2c1C,.,.,.,-12%[76.3 µM],.,.
CC1CCCC(NC(=O)Nc2cccs2)C1C (stereo not drawn),-22%,9%,2%,14µM*,4,-8%
O=[N+]([O-])c1ccc(O)c(N=Cc2sc3ccccc3c2O)c1,-7%,3%,10%,-12%,-10,1%
C=CCc1c(C)nc(-c2ccccc2)nc1N/N=C/c1ccccc1,-5%,16µM*,0%,-21%,3,-5%
C[C@@]12C=Cc3occc3[C@H]1CC[C@]13CC(=O)[C@@H](CC[C@H]12)C3,.,-5%,4%,.,.,3%
Nc1ccccc1C(=O)NNc1c2ccccc2nc2ccccc12,.,?,8%,40µM*,-1,1%
O=c1oc2ccccc2c2oc3cc(O)c(O)cc3c12,.,-12%,1%,28µM*,2,0%
Cc1ccccc1-c1ccc(C=Nc2c(C)n(C)n(-c3ccccc3)c2=O)o1,-11%,4%,3%,16µM*,-3,4%
Cc1cc(C)cc(N(CC(=O)Nc2cc(C)ccc2C)S(=O)(=O)c2c(C)[nH]c(=O)[nH]c2=O)c1,.,8.9µM*,.,.,.,.
Cc1cc(NS(=O)(=O)c2ccccc2)c(C)c(Cl)c1O,-1%,3%,0%,45µM*,0,8%
Nc1c(N)c2ccccc2oc1=O,-13%,-7%,-19%,7.1µM*,8,-5%
CCCn1c(CNc2ccccc2O)nc2ccccc21,-9%,-5%,1%,12µM*,-10,-3%
CCOC(=O)N1CC(C)N(/[N+]([O-])=N/Oc2ccc([N+](=O)[O-])cc2[N+](=O)[O-])CC1C (stereo not drawn),.,-8%,-3%,.,.,-11%
CN=c1scc(-c2ccc(F)cc2)n1/N=C/c1ccc(O)c(O)c1,-9%,7%,7%,5.6µM*,-9,-1%
CCOc1cccc(C(=O)c2ccc(O)c(O)c2O)c1,.,7%,-9%,.,-1,-6%
COc1cc(/C=N/NC(=O)c2cn(-c3cccc(C)n3)cn2)ccc1O,-32%,16%,-6%,25µM*,-14,-4%

# Screens deposited in PubChem by National Center for Advancing Translational Sciences (NCATS).
